PubChem BioAssay (NCATS)
Values without a mark were called inactive. The rule behind the calls is not given here.

system: HIV-1 nucleocapsid protein NCp7 (binding to TG oligonucleotide); test: HIV Nucleocapsid (AID 346); conditions: HIV-1 NC / fluorescein-TGTGTGTG probe, fluorescence polarization;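 note: potency is for inhibitors that block NC binding and lower polarization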
Outline: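 10 nM TG4xF probe with 100 nM nucleocapsid protein in high-salt Hepes pH 7.5 (250mM NaCl) containing 1uM ZnCl2 and reducing agents. Compound inhibition of binding was read as fluorescein polarization after 1 hr at room temperature.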
Potency is the fitted concentration of half-maximal effect.

Structure (SMILES) | Potency
O=C(c1csnn1)N1CCC2(CCCN(c3ccccn3)C2)CC1 | > 20 µM
CN(C)C(=O)c1ccc(-c2nc(-n3ccnc3)c3ccccc3n2)cc1 | > 20 µM
O=c1c(-c2ccccc2)nc2cnc(N3CCOCC3)nc2n1-c1ccccc1 | > 20 µM
O=C(Oc1ccccc1)N1CCC2(CC1)CCN(c1ccccn1)CC2 | > 20 µM
CN(C)Cc1ccccc1-c1cncnc1Nc1ccccc1 | > 20 µM
Cc1nc2cnc(N3CCN(C)CC3)nc2n(CCc2ccccc2)c1=O | > 20 µM
O=C(Nc1ccccc1)N1CCCC2(CCN(C(=O)c3cc(C(F)(F)F)cc(C(F)(F)F)c3)CC2)C1 | > 20 µM
COCCn1c(=O)c(-c2cccs2)nc2cnc(OCc3ccccc3)nc21 | > 20 µM
CN1CCN(c2nc(-c3ccc4c(c3)OCO4)nc3ccccc23)CC1 | > 20 µM
Cc1nc2cnc(N(C)C)nc2n(Cc2cccs2)c1=O | > 20 µM
CC(C)CN1CC2(CCN(S(=O)(=O)c3ccccc3)CC2)C1 | > 20 µM
COC(=O)N1CCC[C@@]2(CCN(C(=O)NC(C)C)C2)C1 | > 20 µM
c1cncc(-c2cncnc2-n2ccnc2)c1 | > 20 µM
CC(C)NC(=O)N1CCCC2(CCN(C(=O)c3csnn3)CC2)C1 | > 20 µM
COC(=O)N1CCC2(CC1)CN(c1ccccn1)C2 | > 20 µM
COc1ccc(CNc2ccnc(-c3ccoc3)n2)c(OC)c1 | > 20 µM
COc1ccc(NC(=O)N2CCCC3(CCN(C(=O)c4ccco4)CC3)C2)cc1 | > 20 µM
COc1ccccc1CN1CC2(CCN(C(=O)c3cnccn3)CC2)C1 | > 20 µM
CN(C)c1ccc(-c2cncnc2-n2ccnc2)cc1 | > 20 µM
CCNc1ncc2nc(-c3cn(C)c4ccccc34)c(=O)n(Cc3cccs3)c2n1 | > 20 µM
COc1ccc(C(=O)N2CCC3(CCCN(C(c4ccccc4)c4ccccc4)C3)CC2)cc1 | > 20 µM
CCNc1ncc2nc(CCc3ccccc3)c(=O)n(Cc3cccc(OC)c3)c2n1 | > 20 µM
CCNc1ncc2nc(-c3cn(C)c4ccccc34)c(=O)n(C)c2n1 | > 20 µM
Cc1cnc(CNc2ncncc2-c2ccccc2C(F)(F)F)cn1 | > 20 µM
CCNc1ncc2nc(-c3ccccc3)c(=O)n(C3CC3)c2n1 | > 20 µM
